# Compound activity: PubChem, National Center for Advancing Translational Sciences (NCATS)
# ASM inhibitor: Inhibitors of Secretory Acid Sphingomyelinase (S-ASM): qHTS; AID 504937, 2011; placental ASM, HMU-PC fluorogenic substrate, 60 min; hit rate 0.006% among 340,000; Sphingomyelin phosphodiesterase (Homo sapiens), P17405; Potency, µM (series often up to 57.5 µM), inactives show at the top dose activity change, negative = inhibition, actives largely listed as inhibitors; also: potency is read from the fitted curve at half-maximal effect
# Target sequence (P17405 47-631 limits assumed): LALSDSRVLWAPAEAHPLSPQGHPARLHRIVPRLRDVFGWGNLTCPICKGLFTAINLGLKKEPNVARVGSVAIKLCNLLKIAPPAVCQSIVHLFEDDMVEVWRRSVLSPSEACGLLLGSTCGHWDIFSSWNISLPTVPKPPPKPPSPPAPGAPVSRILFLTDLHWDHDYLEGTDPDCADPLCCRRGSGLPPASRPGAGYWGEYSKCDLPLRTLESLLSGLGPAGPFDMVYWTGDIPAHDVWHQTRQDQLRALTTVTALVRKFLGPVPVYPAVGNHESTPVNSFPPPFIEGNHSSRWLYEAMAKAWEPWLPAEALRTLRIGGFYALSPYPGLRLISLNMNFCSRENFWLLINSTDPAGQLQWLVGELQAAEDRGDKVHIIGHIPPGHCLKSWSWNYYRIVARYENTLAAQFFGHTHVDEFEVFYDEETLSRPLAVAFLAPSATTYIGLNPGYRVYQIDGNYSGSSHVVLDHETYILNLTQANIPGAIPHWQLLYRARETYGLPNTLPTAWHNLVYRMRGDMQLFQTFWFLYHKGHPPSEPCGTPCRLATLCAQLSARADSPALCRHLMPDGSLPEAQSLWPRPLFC
#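 Steps: dispense placental human ASM, pin compound, wait 10 min at room temperature, add HMU-PC0 substrate at 9 uM final, incubate 60 min at 37 °C, add stop solution raising pH to 10, read fluorescence.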
# DT40 TDP1 no CPT: qHTS for Inhibitors of human tyrosyl-DNA phosphodiesterase 1 (TDP1): qHTS in cells in absence of CPT; DT40 Tdp1-/- hTDP1 cells, no CPT, ATP luminescence, 48 h; Potency, µM (doses to about 46.2 µM), without a hit: at the highest dose activity change, negative = growth inhibition, usual class: inhibitors; hit rate 15% among 420,000; also: potency is read from the fitted curve at half-maximal effect; % is scaled to controls: 0 for no effect and ±100 for the full control effect; nearly all actives have a fitted effect of over 55% in size
#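 Readout: luminescence from CellTiter-Glo after 30 min in the dark at RT. Cells: DT40 Tdp1-/- with stable hTDP1, 400/well. Exposure: compounds alone, ≥48 hr, 37 °C.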
# TGFb inhibitor: qHTS for Inhibitors of TGF-b | HepG2 CAGA-GFP TGF-b/SMAD3 reporter, GFP fluorescence, 18 h; TGF-beta stimulated, 500 pg/mL final | Potency, µM (doses to about 46.1 µM), inactives show at the highest dose activity, negative = inhibition, hits mostly inhibitors | hit rate 1.2% among 410,000 | AID 588855, 2011; also: potency is read from the fitted curve at half-maximal effect; % is scaled to controls: 0 for no effect and ±100 for the full control effect; nearly all actives have a fitted effect of over 65% in size
#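 HEPG2 CAGA-GFP cells (1000/well, DMEM with 1% FBS) were pre-incubated 2 h at 37 degrees C, given compound by pin tool, then stimulated with TGF-beta at 500 pg/mL final for 18 h before per-cell GFP fluorescence imaging.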
# IL-1B inflam inh: qHTS for Inhibitors of Inflammasome Signaling: IL-1-beta AlphaLISA Primary Screen | activity change, % at 57.5 µM | hit rate 4.7% among 360,000 | THP-1 LPS/ATP IL-1B secretion, AlphaLISA, 16 h; active compounds read low; in the data active = activity change below about -50%; inconclusive = mostly about -30% to -49%; also: % is scaled to controls: 0 for no effect and ±100 for the full control effect
#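 THP-1 cells pretreated 1 hr with compounds (up to 57.5 uM final), then stimulated with LPS (250 ng/mL final) plus ATP (1.25 mM final); secreted IL-1B measured by AlphaLISA after 16 hr, decreased signal indicating inhibition.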
# HepG2 viability: qHTS for Inhibitors of TGF-b: Cytotox Counterscreen | HepG2 CAGA-GFP viability, ATP luminescence, 18 h | Potency, µM (doses to about 46.1 µM), for the others: top-dose activity change, negative = cytotoxicity, actives largely listed as cytotoxic | hit rate 0.76% among 410,000 | AID 588856, 2011; also: potency is read from the fitted curve at half-maximal effect
#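 HepG2 CAGA-GFP cells (1000/well, DMEM with 1% FBS) received compound, then TGF-beta at 500 pg/mL final, and were incubated 18 hours at 37 degrees C. Viability was read by CellTiter-Glo luminescence. Media-only wells were set as complete cell-killing and DMSO as no toxicity.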
# DT40 TDP1 CPT: qHTS for Inhibitors of human tyrosyl-DNA phosphodiesterase 1 (TDP1): qHTS in cells in presence of CPT; chicken DT40 Tdp1-/-;hTDP1 cells + 20 nM CPT, ATP luminescence, 48 h; Potency, µM (top dose mostly 46.2 µM), for inactives: at the highest dose activity change, negative = growth inhibition, hits mostly inhibitors; hit rate 12% among 420,000; also: potency is read from the fitted curve at half-maximal effect; % is scaled to controls: 0 for no effect and ±100 for the full control effect; nearly all actives have a fitted effect of over 55% in size
#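 Chicken DT40 Tdp1-/- cells stably complemented with human TDP1 were seeded at 400 cells/well in medium containing 20 nM camptothecin, exposed to pin-transferred compounds, and grown at 37 °C for at least 48 hr. Viability was read as ATP luminescence.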
# * marks the source's active call; other numbers are inactive results; i = inactive; ? = inconclusive; / = not tested or not shown; [ ] = dose if it differs, or a comment. Rows were chosen to be rich in hits. Some 19% of all compounds tested hit in one or more screens of this group. Unless noted, calls follow the shape of the dose curve; as a rule, active = well fitted curve in the direction sought with a large enough effect; inconclusive = small, poorly fitted or top-dose-only effect, or another doubt; inactive = no such curve, though single readings can be large; an effect the other way counts as inactive or inconclusive.
SMILES,ASM inhibitor,DT40 TDP1 no CPT,TGFb inhibitor,IL-1B inflam inh,HepG2 viability,DT40 TDP1 CPT
COc1cc(/C=N/NC(=O)CCN2CCN(C)CC2)cc2c1OCO2,6.0%,-4.0%,-18.8%,0.0,-13.4%,-3.0%
COc1ccc(-c2ccc(-c3nc4c(c(=O)[nH]c(=O)n4Cc4ccccc4)n3C)o2)c([N+](=O)[O-])c1,32.2%,25.9µM*,-6.8%,-1.4,-0.4%,?
CC1CCCN(S(=O)(=O)c2ccc(NC(=O)Cn3nnc(-c4ccccc4F)n3)cc2)C1 (stereo not given),-4.4%,23.1µM*,?,-2.5,0.0%,?
COc1ccc(-c2noc(CCCC(=O)Nc3ccc(C(N)=O)cc3)n2)cc1,-2.6%,-24.6%,9.6%,39.6,-2.2%,-24.0%
CCCN(CC(=O)Nc1ccccc1OC)C(=O)Cn1[nH]c(=O)c2ccccc2c1=O,0.5%,12.2%,-0.8%,0.0,7.8%,-18.3%
CC(C)c1ccc(C2N3CC4(C)CN2CC(c2ccccc2)(C3)C4=O)cc1 (stereo not given),/,18.4µM*,0.6%,/,-3.7%,?
COc1ccc(-c2c(C#Cc3ccsc3)c3cc(Br)ccc3n2C)cc1,72.7%,20.6µM*,-10.8%,9.2,1.8%,?
Cc1cccc(NC(=O)c2cccc(NC(=O)c3ccco3)c2)c1,-3.7%,-13.0%,6.5%,-27.2,-7.4%,-25.4%
O=C(Nc1ccc2nc[nH]c2c1)c1ccco1,2.4%,-15.7%,-3.2%,-0.1,-49.1%,-28.6%
O=C(Nc1ccc2nc(-c3ccccc3)[nH]c2c1)c1ccco1,-5.3%,20.6µM*,-4.4%,0.0,-3.8%,?
CN(Cc1ccccc1F)Cc1cc(=O)oc2cc(O)c(Cl)cc12,i,16.4µM*,7.7%,22.0,-126.0%,14.6µM*
CCc1cc2c(N3CCN(c4ccccc4)CC3)ncnc2s1,-6.6%,11.6µM*,13.4%,-17.5,-9.3%,13µM*
Fc1cccc(-c2nnn3c2nc(Cl)c2ccccc23)c1,76.9%,2.59µM*,?,28.8,4.7%,2.59µM*
COc1ccc(NC(=O)C2=C(C)C(=O)OC23CCC(C)CC3)c(OC)c1 (stereo not given),-1.6%,?,-9.0%,13.9,-11.5%,?
Cc1ccc(OCCOc2ccc(Br)cc2)c([N+](=O)[O-])n1,-3.5%,-13.6%,15.9%,-58.1*,-16.7%,-15.3%
CCN(Cc1nc(-c2ccc(Cl)cc2)no1)CC1CCCO1 (stereo not given),5.4%,?,-13.4%,-13.9,-26.7%,-19.5%
COc1ncnc(-c2ccccc2)c1-c1ccccc1,-7.3%,14.6µM*,-7.2%,9.6,-8.5%,?
NC(=S)N/N=C1\CC(c2ccc3c(c2)OCCCO3)Oc2ccc(F)cc21 (stereo not given),-7.1%,4.61µM*,?,-70.7*,11.5%,2.59µM*
NS(=O)(=O)c1cccc(NC(=O)COC(=O)CCC(=O)c2cccs2)c1,0.2%,10.6%,7.4%,15.8,-60.5%,-16.7%
CC(=O)c1c(C)[nH]c(C(=O)N2CCN(S(=O)(=O)c3ccc(C)cc3C)CC2)c1C,0.8%,18.4µM*,?,19.7,-21.1%,?
CCc1ccc2nc(N(CCN(C)C)C(=O)/C=C/c3cccs3)sc2c1,-10.7%,?,?,-81.0*,-96.5%,?
CCCNC(=O)c1cc(SC)ccc1Cl,0.8%,0.0%,6.1%,-20.6,-12.7%,-28.8%
CCOC(=O)c1ccc(NC(=O)c2cccc(S(=O)(=O)N3CCN(C(C)=O)CC3)c2)cc1,-1.7%,13µM*,-0.4%,44.8,-10.2%,?
Nc1nonc1C(=O)NCCNC(=O)c1cccc(Cl)c1,-15.6%,-17.7%,-6.8%,39.8,-12.5%,1.1%
O=c1c2ccccc2nc(-c2ccccc2)n1CCCN1CCOCC1,0.0%,-17.6%,3.1%,-5.7,-2.9%,-11.0%
SMILES,ASM inhibitor,DT40 TDP1 no CPT,TGFb inhibitor,IL-1B inflam inh,HepG2 viability,DT40 TDP1 CPT
Cc1nc2oc3c(NCc4ccccn4)ncnc3c2c2c1COC(C)(C)C2,1.6%,?,-10.0%,-28.8,-5.6%,-24.4%
O=C(Nc1ccccc1OC(=O)c1ccc(Cl)cc1)c1ccc(Cl)cc1,/,16.4µM*,-5.5%,13.5,-34.8%,?
CCOC(=O)c1c(C)[nH]c(C(=O)CSc2nc(C)cc(C)n2)c1C,-2.0%,20.6µM*,-0.7%,-26.4,-4.7%,14.6µM*
CCN(C1CCCCC1)S(=O)(=O)c1cc(C)ccc1OC,-0.6%,18.4µM*,0.9%,1.5,-23.0%,?
Cc1ccc(NC(=S)N2CCN(C3CCCCC3)CC2)cc1,1.5%,-13.4%,0.3%,-3.3,-1.5%,-14.4%
COc1ccccc1S(=O)(=O)Cc1ccc(C(=O)NC2CC2)o1,-1.1%,32.9%,-2.7%,2.2,-6.7%,-18.2%
CC1CCC2(CC1)NC(=O)N(NC(=O)c1ccc(OC(C)C)cc1)C2=O (stereo not given),/,?,-1.3%,8.2,-13.8%,?
CC(=O)c1ccc(OCc2cc(C(=O)N3CCN(c4ccccc4)CC3C)no2)cc1 (stereo not given),-7.9%,18.4µM*,-22.9%,?,-17.6%,?
CC(=O)c1cccc(NC(=O)COC(=O)COc2c(Cl)cc(Cl)c3ccc(C)nc23)c1,/,?,14.4%,6.8,-22.7%,-17.5%
COc1cccc(OCC(=O)Nc2ccncc2)c1,3.2%,?,-12.3%,14.9,-2.6%,1.0%
O=C1c2ccccc2C(=O)N1C1C=CC=CC=C1,/,-0.3%,-11.5%,-20.7,-17.9%,-2.1%
CCC(=O)N1c2ccccc2CC1C(=O)NCCCN1CCN(c2ccc(F)cc2)CC1 (stereo not given),/,?,-11.3%,/,0.0%,?
CCOc1ccccc1NC(=O)c1cccc(NC(=O)c2ccco2)c1,-4.7%,1.64µM*,3.9%,5.4,-4.4%,1.46µM*
COc1ccc(/C=C/C(=O)Nc2sc(C)c(C)c2C(=O)O)cc1,/,0.8%,0.8%,/,-38.2%,-4.8%
O=C(/C=C/c1ccc(Cl)cc1)N1CCN(Cc2ccccc2)CC1,-1.4%,?,17.0%,-75.3*,4.7%,-14.2%
Cc1c(CCOC(=O)C23CC4CC(CC(C)(C4)C2)C3)sc[n+]1CC(=O)c1ccccc1,-1.9%,20.6µM*,?,?,-57.9%,23.1µM*
